Shown are actives, neighbours in structure and some others; about 2.3% of the full set was active somewhere.
CHRM1 PAM: potentiates human M1 receptor response to acetylcholine | hit rate 0.088% among 360,000 | activation, % at 3 µM | AID 588819 | CHO-K1 hM1, Fluo-8 calcium fluorescence, ACh EC20; 0% = ACh EC20, 100% = maximal ACh | P11229; in the data active = activation above about 19%, passing the limit was not always enough
Target sequence (P11229 whole entry, looked up): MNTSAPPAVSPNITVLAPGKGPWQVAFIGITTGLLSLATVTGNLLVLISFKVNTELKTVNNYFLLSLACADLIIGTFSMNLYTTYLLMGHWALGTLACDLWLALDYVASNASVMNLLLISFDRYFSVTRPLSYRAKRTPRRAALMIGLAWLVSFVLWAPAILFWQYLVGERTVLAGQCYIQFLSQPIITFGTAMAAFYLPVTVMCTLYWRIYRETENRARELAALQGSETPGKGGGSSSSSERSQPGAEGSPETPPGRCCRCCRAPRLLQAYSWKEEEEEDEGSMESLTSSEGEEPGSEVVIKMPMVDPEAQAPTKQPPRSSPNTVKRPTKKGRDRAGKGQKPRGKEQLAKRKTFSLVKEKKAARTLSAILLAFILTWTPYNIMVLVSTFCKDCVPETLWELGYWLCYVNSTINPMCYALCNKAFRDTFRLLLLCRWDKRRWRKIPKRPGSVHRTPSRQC
CHO-K1 Ca antag: counter-screen for M1 antagonists: effect in parental CHO-K1 cells; inhibition, % at 3 µM; hit rate 0.6% among 360,000; ATP-induced calcium, Fluo-8 fluorescence; AID 602250;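 active = inhibition above a per-plate cutoff, the plate's mean sample inhibition plus 3 SD, cut at about 24% in these data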
CHRM1 antagonist: human CHRM1 antagonism. hit rate 1.3% among 360,000. P11229. AID 588852. CHO-K1 hM1, Fluo-8 calcium fluorescence, ACh EC80 antagonist. inhibition, % at 3 µM;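 active = percent inhibition above its own plate's cutoff, namely the mean of that plate's compound wells plus 3 SD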;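 note: peak over basal fluorescence ratio during 140 s after agonist addition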
CHO-K1 Ca ag: M1 agonist counterscreen hit in parental CHO-K1 cells. activation, % at 3 µM. Fluo-8 calcium fluorescence; scaled to maximal ATP response, vehicle zero. hit rate 0.48% among 360,000; in the data active = activation above about 15%;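 note: untransfected CHO-K1 host cells lacking M1 receptor as counterscreen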
CHRM1 agonist: human M1 muscarinic receptor agonism. CHO-K1 hM1, Fluo-8 calcium fluorescence, agonist mode; 0% DMSO, 100% acetylcholine EC100. activation, % at 3 µM. hit rate 0.33% among 360,000. AID 588814;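 active = activation above the run's mean compound activation plus 3 SD, cut at about 16% in these data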;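 note: peak over basal fluorescence ratio within a 140 s kinetic read after compound addition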
CHO-K1 Ca PAM: M1 PAM counterscreen hit in parental CHO-K1 cells; hit rate 0.02% among 360,000; ATP EC20, Fluo-8 calcium fluorescence; 0% at ATP EC20, 100% at ATP max; activation, % at 3 µM; AID 602247;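 active = activation above the run cutoff, the mean activation of all test compounds plus 3 SD, cut at about 40% in these data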;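 note: peak over basal fluorescence ratio in a 140 s read after ATP addition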
Hits are given with their value; 0 = inactive; - = no result shown.

SMILES	CHRM1 PAM	CHO-K1 Ca antag	CHRM1 antagonist	CHO-K1 Ca ag	CHRM1 agonist	CHO-K1 Ca PAM
O=C(CNCc1cccs1)Nc1ccc(N2CCCCCC2)cc1	0	0	0	0	0	0
CCc1noc(C)c1C(=O)N(CC)CC(=O)NCc1ccc(F)cc1	0	0	0	0	0	0
c1ccc(-c2ccccc2OCCN2CCCC2)cc1	0	0	68	0	0	0
COc1ccc(OC)c(Cc2nnc(CCC(=O)NCc3ccc(C)s3)o2)c1	0	0	0	0	0	0
Cc1nc2c(c(=O)c3ccccc3n2C)c(=O)n1C1CCCCCC1	0	0	0	0	0	0
Nc1ccc2ccc(O)cc2c1	0	0	0	0	0	0
COc1cc(C2(C)SCCCS2)cc(OC)c1OC	-	0	-	0	-	0
COCCCNC(=O)CN(c1ccc(F)cc1)S(=O)(=O)c1ccc2c(c1)OCCO2	0	0	0	0	0	0
COCCN1C(=O)CCC1(C)C(=O)Nc1ccc2ccccc2c1 (stereo unspecified)	0	0	0	0	0	0
COc1ccc2c(c1)OC[C@H]1[C@H]2N2C(=O)c3ccccc3NC(=O)[C@@]2(C)[C@H]1c1ccccc1	0	0	75.4	0	0	0
c1ccc(Nc2cccc3ccccc23)cc1	0	0	0	0	0	0
Cc1ccc(-c2c[n+]3c(n2-c2ccccc2)SCC3)cc1	0	0	54	0	0	0
Fc1ccc(OCCCCCn2ccnc2)cc1	0	0	0	0	35.7	0
CCOc1ccccc1N1CCN(CC(O)COC2CCCc3ccccc32)CC1 (stereo unspecified)	0	0	47.5	0	0	0
CN1CCN(C(=O)c2ccc(COc3ccc(C(C)(C)C)cc3)o2)CC1	0	0	39	0	0	0
CC1(C)N=C(SCC(=O)Nc2ccc(Cl)cc2Cl)C(c2ccccc2)=N1	0	0	0	0	0	0
Cc1ccccc1C(=O)NNC1CC(=O)N(c2ccc3c(c2)OCCO3)C1=O (stereo unspecified)	0	28	0	0	0	0
COc1ccc(/C=C2\CC/C(=C\c3ccc(OC)c(OC)c3)C2=O)cc1OC	0	0	0	0	0	0
Cc1ccc(NC(=O)COC(=O)CN2C(=O)NC(C)(C)C2=O)cc1S(=O)(=O)N1CCOCC1	0	0	0	19	0	0
O=C(CN1CCCCC1)Nc1nnc(-c2ccc([N+](=O)[O-])cc2)s1	0	29	0	0	0	0
COc1cc(C2C(C(=O)c3ccc(C)o3)=C(O)C(=O)N2CCN2CCOCC2)ccc1OCCC(C)C (stereo unspecified)	0	0	0	0	0	0
O=c1[nH]c(=S)[nH]c2nc(-c3cccs3)cc(C(F)(F)F)c12	0	0	0	0	0	0
COc1cc(/C=C(/NC(=O)c2ccccc2)C(=O)N2CCOCC2)c([N+](=O)[O-])cc1OC	0	0	0	0	0	0
CC1=NN(c2ccccc2)C(=O)C1CCC#N (stereo unspecified)	0	0	0	0	0	0
Cc1ccc2nc(Nc3ccccc3)c(/C=N/O)c(=O)n2c1	0	26	0	0	0	0
SMILES	CHRM1 PAM	CHO-K1 Ca antag	CHRM1 antagonist	CHO-K1 Ca ag	CHRM1 agonist	CHO-K1 Ca PAM
Cc1nc2c(OCc3ccc(C(F)(F)F)cc3)cccn2c1N(C)C(=O)CCC1CCCC1	0	0	0	0	0	0
Cc1ccc(S(=O)(=O)N2CCC(N3CCN(C)CC3)CC2)cc1Cl	0	0	42	0	0	0
Cc1c(C(=O)N2CCN(c3ccc(F)cc3)CC2)sc2ncnc(N3CCN(c4ccccn4)CC3)c12	0	0	32	0	0	0
CCC[N+]1(CC#CC(O)(c2ccccc2)C2CCCCC2)CCCCC1 (stereo unspecified)	0	0	98.9	0	0	0
Cc1cccc(C)c1-n1nnnc1C(c1ccccc1)N1CCN(C/C=C/c2ccccc2)CC1 (stereo unspecified)	0	0	61	0	0	0
O=C(CN1CCCCC1)NCC(=O)Nc1ccc(F)c(F)c1F	0	0	0	0	0	0
CCN(Cc1ccc(OC)c(COC)c1)CC1CCCN(CCc2cccc(F)c2)C1 (stereo unspecified)	0	0	0	0	0	0
CC(=NNc1nc2ccccc2o1)c1ncccn1	0	31	0	0	0	0
COc1ccc(-c2csc(NC(=O)[C@H](C)N3C(=O)C4CC=CCC4C3=O)n2)cc1OC (stereo partly specified)	0	0	0	0	0	0
Cc1ccc(NC(=O)COC(=O)Cc2ccc(Br)cc2)cc1S(=O)(=O)N1CCOCC1	0	0	35	0	0	0
O=C(Nc1nnc(SCc2ccc(F)cc2)s1)C1CC(=O)N(c2ccc3c(c2)OCCO3)C1 (stereo unspecified)	0	0	0	0	0	0
Cc1ccc(NC(=O)C2CCCN(C3=NS(=O)(=O)c4ccccc43)C2)c(O)c1 (stereo unspecified)	0	26.3	0	0	0	0
C=CC[C@@H](CC(=O)NCCO)C(=O)NC[C@H](OC(=O)[C@@H](CC=C)Cc1ccc(F)cc1)c1ccccc1	0	0	53.1	0	0	0
O=[N+]([O-])c1ccc(Oc2c(F)c(F)nc(N3CCCC3)c2F)cc1	0	0	27.8	0	0	0
CC(C)COc1ccc(C(=S)N2CCCC2)cc1	0	0	0	0	0	0
Cc1sc2cc(-c3cccc([N+](=O)[O-])c3)c(-c3cccc([N+](=O)[O-])c3)c[n+]2c1C	0	0	32	0	0	0
C#CC[N+]1(CC#Cc2cccc(C)c2)CCCCC1	0	0	0	0	0	0
CCOc1ccc(-c2cc(C(=O)NCc3ccc(C(F)(F)F)cc3)[nH]n2)c(C)c1	0	0	0	0	0	0
Cc1cc(C(=O)CSc2nncs2)c(C)n1-c1c(C)n(C)n(-c2ccccc2)c1=O	0	0	54	0	0	0
OCCC1CN(Cc2cc3c(cc2Cl)OCO3)CCN1C1CCCC1 (stereo unspecified)	0	0	38	0	0	0
COc1ccc(NC(=O)C2(C)CCN2C2Cc3ccccc3C2)cc1OC (stereo unspecified)	0	0	0	0	0	0
COC(=O)c1sccc1NC(=S)N1CC(C)CC(C)C1 (stereo unspecified)	0	0	0	0	0	0
CN1CCC2(CC1)N=C(c1ccc(F)cc1)C(=S)N2C(=O)c1ccc(C(C)(C)C)cc1	0	0	49	0	0	0
CC(=O)c1ccc(NC(=O)c2ccc(C)c(S(=O)(=O)N3CCOCC3)c2)cc1	0	0	0	0	0	0
CCn1nc(C(=O)Nc2ccccc2N2CCCC2)c2ccccc2c1=O	0	0	0	17	0	0
Cc1cc(NC(=O)CCC(=O)N(CC(=O)NC2CCCC2)Cc2ccc(F)cc2)no1	0	0	0	0	0	0
COc1ccc(C2=Nn3c(nnc3-c3ccccc3OC)SC2)cc1OCC1CC1	0	0	0	0	0	0

Bioassay records deposited in PubChem BioAssay by The Scripps Research Institute Molecular Screening Center.
